Assay results as given in the supplement of paper PMC6555819.

Key:
Assay in all cases: PBM binding z-score (relative to random genomic background probes); higher = stronger binding; sequences stand for … in GC…GCGATTGACAGCGTAGAATGAAGG
[1] = system: RARb homodimer (NR concentration 270 nM)
Procedure, shortened: (§1)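 Binding buffer was PBS pH 7.4 with 2% milk, 0.02% Triton X-100, 1 mM DTT, 0.2 mg/mL BSA and 0.4 mg/ml salmon testes DNA. In it, ligand-free nuclear receptor dimers were incubated 1 h on custom Agilent 4×180K protein-binding microarrays carrying double-stranded probes. Antibodies against each partner (one per run) detected binding, and z-scores were calculated against random background probes after regression normalization of scanned fluorescence.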

[2] = system: RARg:RXRa (NR concentration 270 nM, RXRa partner concentration 90 nM)
Procedure, shortened: as §1

[3] = system: RARg homodimer (NR concentration 270 nM)
Procedure, shortened: as §1

[4] = system: RXRa DBDmut IVT, anti-RXR (DBD mutation: RXRa K156A/R161A, NR concentration 90 nM)
Procedure, shortened: as §1

[5] = system: RXRa homodimer (NR concentration 180 nM)
Procedure, shortened: as §1

[6] = system: THRa:RXRa (NR concentration 90 nM, RXRa partner concentration 90 nM)
Procedure, shortened: as §1

[7] = system: THRa homodimer (NR concentration 90 nM)
Procedure, shortened: as §1

[8] = system: VDR homodimer (NR concentration 270 nM)
Procedure, shortened: as §1

Row | Sequence | PBM binding z-score [1] | PBM binding z-score [2] | PBM binding z-score [3] | PBM binding z-score [4] | PBM binding z-score [5] | PBM binding z-score [6] | PBM binding z-score [7] | PBM binding z-score [8]
1 | TCTATTAGTTGATTAGGTCAACCGAAACAGCGGA | 3.09 | 2.8 | 2.68 | 1.55 | 2.1 | 3.1 | 2.74 | 1.2
2 | ACAGTCAGGTGAGTGAAGGTAACTCAGCTGGACG | -0.0774 | 0.2 | 0.617 | -0.471 | 0.122 | 1.63 | -0.205 | -0.58
3 | ATCTCTAGGTAACCAAGTTCAGTGAGTGCCGAAC | 1.55 | 0.591 | 0.796 | 1.34 | 0.412 | 1.52 | 0.776 | 2.83
4 | CGTCAAAGTTCAACTCAGGTAACGTAAAGCACGC | 4.24 | 5.85 | 6.43 | 4.55 | 5.06 | 5.03 | 1.38 | 4.21
5 | CCTGCTAGGTCATGGCCAGCTAATCTACAGTATG | 3.06 | 3.9 | 4.02 | 1.3 | 2.92 | 3.02 | 0.915 | 0.188
6 | TCTTGTAGATCAATAGAGGTTCAGAAAGTGCGCT | 0.168 | 0.234 | 0.116 | 0.728 | 0.478 | 0.501 | -0.823 | 1.37
7 | ATCCCTAGGTAACAAGTTCAGTGAAAGAGAGGAC | 1.94 | 1.09 | 1.15 | 0.955 | 0.712 | 1.65 | 1.17 | 2.48
8 | GATACAGGGTCAGCTAAAGGCCAGAGTATGGAAA | 3.61 | 6.61 | 5.01 | 0.751 | 4.45 | 3.02 | 0.329 | 0.806
9 | CCTAGTTGGTCAGCAGGTCACACACCGGATATGA | 3.43 | 3.52 | 3.44 | 0.217 | 3.16 | 2.77 | 1.35 | 1.05
10 | CGAACTAGGTCAAGGACCGTGAATCTCCGCACGC | 2.79 | 3.42 | 4.01 | 1.15 | 2.32 | 2.46 | 0.938 | -0.163
11 | TGTCAAAGTTCAAAGGGAACGTAAGTATCCACAC | 3.12 | 5.56 | 5.38 | 4.04 | 4.94 | 2.06 | -0.715 | 4.05
12 | GCAGACAGGTGAAACGCATGTAACTCAGGGTGGC | -0.102 | 0.258 | 0.151 | -0.443 | 0.749 | 0.0674 | -0.704 | -0.736
13 | ATCGAAAGGTAGACGAGGTGAGTATACACCGTTT | 0.107 | 0.927 | 0.758 | -0.531 | 0.582 | 2.01 | 0.239 | -0.467
14 | CCAGACAGGTGAGAAGTTAACTCAGCCTCGATTA | 0.312 | 0.26 | 0.42 | 0.268 | 0.0935 | 0.0119 | -0.003 | -0.158
15 | TCTAGTTGGTCACAGGTCACACACTCGAAATGCG | 3.55 | 3.75 | 3.33 | 1.62 | 3.83 | 2.96 | 1.97 | 1.7
16 | CCTCGGAGGACAACAGGAGGTCAGTGCTGCCAGA | 3.56 | 3.16 | 3.22 | 0.309 | 1.28 | 2.64 | 0.965 | 1.21
17 | TCGAGTAGGTTAAGGGCATTCAGAATGGCGTCGA | 1.47 | 1.08 | 1.23 | 0.693 | 1.18 | 2.16 | 0.794 | 1.14
18 | ATCGAAAGGTCGTGGTGAGTATAGAGAAAGGGAA | 2.85 | 4.45 | 3.8 | 1.52 | 4.79 | 2.82 | 0.58 | 1.23
19 | ATATGTAGGCTACATCCGGGTCATTCAGGCTATG | 2.14 | 1.7 | 1.22 | 0.518 | 1.95 | 2.91 | 2.14 | 2.15

Row | Sequence | PBM binding z-score [1] | PBM binding z-score [2] | PBM binding z-score [3] | PBM binding z-score [4] | PBM binding z-score [5] | PBM binding z-score [6] | PBM binding z-score [7] | PBM binding z-score [8]
20 | GCTATTAGTTGAAAGGGCAGCCGAATGATTCTCG | 1.51 | 0.552 | 0.863 | 0.695 | 0.636 | -0.12 | -0.775 | -0.507
21 | CCTACTGGGCCAAGGTCAGTGATCAGTCAAAGCA | 2.89 | 2.37 | 2.48 | -0.721 | 1.4 | 2.31 | 1.15 | 0.568
22 | TCAGACAGGTGAAGGTCACTCAGGTACGCAGTCG | 4.11 | 3.63 | 4.11 | 1.7 | 3.51 | 3.79 | 1.43 | 2.39
23 | CCGACTGGGGCATAAGGTTACTATAAGCCAGCCC | 1.38 | 1.37 | 0.813 | -0.277 | 1.04 | 1.59 | 0.819 | 0.0174
24 | GCTTGTAGATCAAGGTTCAGAAAGACTAAGCTAA | 0.239 | 0.226 | 0.173 | 1.09 | 0.62 | -0.139 | -0.807 | 1.33
25 | ATACCGAGGTGATCGTGAGGTCGTTGATACTAAC | 1.77 | 2.74 | 0.682 | 0.849 | 1.91 | 3.52 | 2.44 | 2.85
26 | CGTCAAAGTTCTACTAAGGTAACGTAAAGCACGC | 0.428 | 0.172 | 0.53 | 0.53 | 0.138 | 3.7 | 1.49 | 0.165
27 | CGTCAAAGTTCAAGGTACCGTAACAGAAAGCAGC | 3.94 | 5.07 | 6.14 | 4.56 | 4.33 | 2.06 | 0.154 | 3.09
28 | CTCGAAAGGACGTGCTCAGGTGAGTATACCAAAC | 0.589 | 0.291 | 0.547 | 0.19 | -0.118 | 1.17 | 0.542 | -0.391
29 | CCGTACGGGTCACTCCAGGTTATAGCATCGGAGT | 3.26 | 4.74 | 4.74 | 1.62 | 5.04 | 5.05 | 0.303 | 1.37
30 | CCTAGCAGGGCAATCTGGGTCACTCAAGGCTTGA | 2.36 | 1.56 | 1.89 | 0.252 | 0.981 | 4.24 | -0.0319 | -0.354
31 | CGTCCAAGGTCAATGCTAGGTCAGTAAAAGCATT | 4.89 | 7.54 | 6.94 | 3.31 | 5.24 | 4.28 | 2.63 | 2.92
32 | CAAACTAGGTCAAAGAGGTCAAAGTCCGTGCGTA | 5.27 | 6.66 | 6.81 | 3.24 | 7.15 | 4.4 | 2.33 | 6.65
33 | ACACACAGGTGATGAAGGTAACTCAGGCTATCAT | 0.43 | 0.435 | 0.664 | 0.355 | 0.276 | 1.06 | 0.194 | 0.17
34 | ATCTCTAGGTAAAGTTCAGTGAGAGATCGATAGA | 2.43 | 1.84 | 2.47 | 1.21 | 1.06 | 1 | 0.0803 | 1.28
35 | TCTTGTAGACCAAAGGTTAAGAAAGCCGAAGCCT | 1.34 | 1.88 | 0.82 | 0.533 | 2.54 | 1.3 | -0.878 | -0.489
36 | GCTAGTTGGTCAGAAAAAGGTCACACACCGGTCG | 5.21 | 5.28 | 4.72 | 0.268 | 4.82 | 3.52 | 1.44 | 1.71
37 | ATCGAAAGGTCGAGGTGAGTATGGAGAAAGGGAA | 2.76 | 4.21 | 4.51 | 0.698 | 4.17 | 2.84 | 0.743 | 0.435
38 | CCGACTGGAGCAAAGGTTACCATACTCAGTACGA | 2.17 | 1.89 | 1.29 | 0.545 | 2.57 | 1.39 | 0.122 | 0.17

Row | Sequence | PBM binding z-score [1] | PBM binding z-score [2] | PBM binding z-score [3] | PBM binding z-score [4] | PBM binding z-score [5] | PBM binding z-score [6] | PBM binding z-score [7] | PBM binding z-score [8]
39 | TTACCAAGGTGAAAGGTAGTTGATGCACGCCTTG | 0.674 | 1.1 | 0.73 | 0.0303 | 1.67 | 1.73 | 0.341 | -0.225
40 | ATATTTAGGTTACATCCGGGTCATTCAGGCTATG | 3.1 | 3.51 | 2.31 | 1.39 | 3.32 | 4.1 | 3.84 | 3.54
41 | CAAACTAGGTCACACAGGTCAAAGTCCGTGCGTA | 5.02 | 6.04 | 5.85 | 2.27 | 5.62 | 4.13 | 2.13 | 4.16
42 | GGAACGAGGGCAAAGTTGATAGCTTCTGTCGACG | 1.06 | 1.82 | 1.32 | 2.55 | 1.72 | 1.13 | -0.251 | 1.22
43 | CCTACTGGTCCATCAGGTCATTGATATCAACGTT | 2.5 | 1.6 | 1.47 | 1.04 | 1.28 | 3.41 | 3.29 | 2.02
44 | GATACAGGCTCAGCTAGAGGCCAGAGTATGGAAA | -0.469 | -0.109 | -0.0931 | -0.906 | -0.529 | -1.13 | -0.801 | -0.924
45 | TCTTGTAGATCAAAGGTTAAGGAAGCCGAAGCCT | 1.55 | 1.85 | 0.852 | 0.63 | 3.15 | 1.39 | -0.169 | -0.0198
46 | ACAGACAGGTGAGTGAAAGTAACTCAGCTGGACG | -0.349 | 0.188 | 0.291 | -0.517 | 0.309 | -0.377 | -0.737 | -0.536
47 | TCTTGTAGATCAATAGAGGTGAAGAAAGTGCGCT | 0.962 | 0.365 | 0.434 | 0.561 | 0.577 | 2.59 | -0.132 | -0.534
48 | CCTAGTTGGTCAAGTTCACACACGCTATAGGTAC | 3.1 | 2.45 | 2.72 | 3.31 | 2 | 2.12 | 1.46 | 5.29
49 | CCAGACAGGTGAGAAGGTAACTTAGCCTCGATTA | 0.632 | 0.486 | 0.577 | -0.104 | 0.246 | 0.524 | 0.316 | 0.118
50 | CGTCAAAGTTCAACGTAACGTAACAGAAAGCAGC | 3.83 | 5.52 | 5.97 | 4.56 | 4.19 | 1.78 | -0.366 | 3.03
51 | TCGGACAGGTGAAGGTAACTCAGGTACGCAGTCG | 1.08 | 0.664 | 1.17 | 0.768 | 0.653 | 1.33 | 0.486 | 0.395
52 | TAGCCTAGTTCATTGGGCCAGTATAGTACGCATC | 0.671 | 0.573 | 1.01 | 2.8 | 0.243 | 0.192 | -0.374 | 2.72
53 | ATCTCTAGGTAAGACTCATTTCAGTGAAGAACGC | 0.362 | -0.0496 | 0.0938 | 0.594 | -0.0279 | 0.358 | 0.931 | 0.563
54 | TCATATAGGTAAATGCTAGATGAAAGTCCGATCT | -0.248 | 0.314 | 0.454 | 1.15 | 0.617 | -0.0472 | -0.457 | 0.317
55 | ATCTCTAGGTAAGCCTCAGTTCAGTGAAGAACGC | 0.726 | 0.273 | 0.0936 | 0.247 | 0.103 | 0.985 | 1.15 | 1.21
56 | TCATATAGGTACACAGGTGAAAGTCCGTAAGTTA | 1.25 | 0.77 | 0.513 | 2.06 | 1.27 | 0.937 | 0.627 | 1.07
